Screening results deposited in PubChem by The Scripps Research Institute Molecular Screening Center.
LYPLA1 inh: blocks human lysophospholipase 1, a PME1 counter-screen | 320,000 tested, 0.16% active | inhibition, % at 5.9 µM | O75608 | recombinant LYPLA1, FP-Rh probe fluorescence polarization;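 active = inhibition above the mean of all tested compounds plus 3 SD, set per campaign, cut at about 14% in these data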;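 note: inhibitors block serine hydrolase probe labeling of LYPLA1 so polarization falls; 0% = enzyme with DMSO and 100% = wells lacking LYPLA1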
Target sequence (O75608 whole entry, looked up): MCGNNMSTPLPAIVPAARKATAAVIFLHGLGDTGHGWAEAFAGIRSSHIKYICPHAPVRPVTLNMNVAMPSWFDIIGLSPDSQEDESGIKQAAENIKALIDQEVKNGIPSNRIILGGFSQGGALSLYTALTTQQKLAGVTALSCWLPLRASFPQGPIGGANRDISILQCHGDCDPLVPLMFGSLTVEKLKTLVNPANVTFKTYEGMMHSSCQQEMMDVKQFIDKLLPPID
GSTO1 inh: GSTO1 inhibition, counter-screen for RBBP9 inhibitors; P78417; recombinant GSTO1, activity-based probe fluorescence polarization; inhibition, % at 5.96 µM; 300,000 tested, 1.1% active;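 active = inhibition above the campaign mean inhibition plus 3 SD, cut at about 35% in these data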;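 note: 0% = GSTO1-1 with DMSO and 100% = wells lacking GSTO1-1 enzyme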
LYPLA2 inh: counter-screen for PME1 inhibitors: inhibitors of human LYPLA2. O95372. recombinant LYPLA2, FP-Rh probe fluorescence polarization. inhibition, % at 5.9 µM. 320,000 tested, 0.38% active. AID 2177;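 active = inhibition above the screen-wide mean plus 3 SD, limit set per campaign, cut at about 26% in these data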;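 note: 0% = LYPLA2 with DMSO and 100% = wells lacking LYPLA2 enzyme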
Fam108B inh: blocks mouse Fam108B hydrolase in RBBP9 counter-screen; recombinant Fam108B, FP-Rh probe fluorescence polarization; inhibition, % at 9.51 µM; 300,000 tested, 0.33% active; AID 1947;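 active = inhibition above the screen mean inhibition plus 3 SD, computed separately per campaign, cut at about 18% in these data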;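 note: inhibitors lower polarization as less probe binds the enzyme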
PME-1 inh: blocks human protein phosphatase methylesterase 1; recombinant PME-1, FP-Rh probe fluorescence polarization; AID 2130; inhibition, % at 5.9 µM; 320,000 tested, 0.53% active;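 active = inhibition above the campaign mean of all compounds plus 3 SD, cut at about 26% in these data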;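 note: competitive labeling of PME-1 active site by serine hydrolase directed probe; 0% = PME-1 with DMSO and 100% = wells lacking PME-1 enzyme; inhibitors block probe labeling so polarization falls and inhibition rises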
Target sequence (Q9Y570 whole entry, looked up): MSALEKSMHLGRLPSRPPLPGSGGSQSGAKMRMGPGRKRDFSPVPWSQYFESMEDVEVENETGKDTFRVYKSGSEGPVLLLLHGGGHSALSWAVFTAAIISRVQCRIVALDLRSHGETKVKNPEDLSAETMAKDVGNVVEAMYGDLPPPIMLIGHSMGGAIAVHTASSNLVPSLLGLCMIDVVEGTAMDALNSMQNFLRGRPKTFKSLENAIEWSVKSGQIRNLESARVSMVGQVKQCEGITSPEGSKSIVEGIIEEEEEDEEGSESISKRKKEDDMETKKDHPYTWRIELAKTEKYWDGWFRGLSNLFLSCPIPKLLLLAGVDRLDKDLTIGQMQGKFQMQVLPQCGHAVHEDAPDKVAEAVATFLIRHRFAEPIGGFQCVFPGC
PAD4 FP inh: blocks human protein arginine deiminase 4 | Q9UM07 | AID 485272 | 330,000 tested, 0.41% active | inhibition, % at 6.36 µM | recombinant PAD4, RCA probe fluorescence polarization;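 active = percent inhibition above a cutoff equal to the mean of all tested compounds plus 3 SD, cut at about 15% in these data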;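 note: 0% = PAD4 with RCA probe and DMSO and 100% = probe without PAD4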
LYPLA1 conf: counter-screen for PME1 inhibitors: confirmation of human LYPLA1 inhibitors; recombinant LYPLA1, FP-Rh probe fluorescence polarization; AID 2233; 480 tested, 69% active; inhibition, % at 5.9 µM; shares compounds with LYPLA1 inh;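 active = mean inhibition across replicates above the hit cutoff set in the primary screen, cut at about 15% in these data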;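 note: loss of FP-Rh probe labeling of LYPLA1 seen as lower polarization; 0% = LYPLA1 with DMSO and 100% = wells lacking LYPLA1 enzyme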
LYPLA2 confirm: counter-screen for PME1 inhibitors: confirmation of human LYPLA2 inhibitors | recombinant LYPLA2, FP-Rh probe fluorescence polarization | inhibition, % at 5.9 µM | 1,100 tested, 72% active | AID 2232 | shares compounds with LYPLA2 inh;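 active = mean inhibition across replicates above the hit cutoff set in the primary screen, cut at about 26% in these data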;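 note: blocked labeling of the enzyme by serine hydrolase FP-Rh probe lowers polarization; 0% = enzyme with DMSO and 100% = wells lacking LYPLA2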
LYPLA2 gel ABPP: blocks human acyl-protein thioesterase 2 in gel ABPP. shares compounds with LYPLA2 inh. rhLYPLA2 in mouse brain proteome, gel ABPP FP-Rh. inhibition, % at 20 µM. 150 tested, 30% active;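 active = inhibition of LYPLA2 enzyme probe labeling above about 50%, limit read from the data; inactive = inhibition below that limit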;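 note: loss of FP-Rh probe labeling of the LYPLA2 gel band measured as band density; 0% = DMSO only control band and 100% = blank gel background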
PAD4 FP conf: PAD4 (human) inhibition, confirmed; shares compounds with PAD4 FP inh; recombinant PAD4, RCA probe fluorescence polarization; inhibition, % at 6.36 µM; 1,200 tested, 28% active; AID 488796;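 active = mean inhibition across replicates above the hit cutoff set by the earlier primary screen, cut at about 15% in these data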;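 note: inhibitors block active-site labeling by the probe so polarization falls; 0% = PAD4 with probe and DMSO and 100% = probe without PAD4 enzyme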
The depositor's hits bear a star; / = no result given. An excerpt weighted towards active compounds, which were near 1.7% of everything screened.

SMILES	LYPLA1 inh	GSTO1 inh	LYPLA2 inh	Fam108B inh	PME-1 inh	PAD4 FP inh	LYPLA2 confirm	others
CCNc1cc(O)ccc1C	31*	/	40*	/	31*	122*	8	LYPLA1 conf=15*;PAD4 FP conf=53*
CN(Cc1nc(-c2ccncc2)no1)S(=O)(=O)c1ccccc1	3	-6	2	0	0	0	/
O=C(Nc1ccccc1[N+](=O)[O-])C1COc2ccccc2O1 (centres undefined)	2	-2	7	3	-2	0	/
Cc1cccc(N2CCN(C(=O)c3ccc(NS(=O)(=O)c4c(C)noc4C)cc3)CC2)c1C	-1	0	2	-3	-6	3	/
CCCCCC1CC(CC(=O)Nc2ccc([N+](=O)[O-])cc2)OC1=O (centres undefined)	3	5	35*	0	6	-4	37*
CN(CC(=O)Nc1ccccc1Br)C(=O)c1ccc(-c2ccc(Cl)cc2)o1	-2	-3	-4	-7	3	-5	/
Cc1ccc2c(c1)C1C[N+](C)(CC(=O)Nc3ccccc3Cl)CCC1N2C(=O)c1ccccc1Cl (centres undefined)	/	/	/	/	/	-4	/
COCCNC(=O)CSc1nnc(NC(=O)C2CC(=O)N(c3ccccc3OC)C2)s1 (centres undefined)	1	1	0	5	2	-5	/
Clc1cccc(N2CCN(CCNc3nc4ccccc4n4cnnc34)CC2)c1	17*	2	67*	0	5	-1	62*	LYPLA1 conf=32*
CN(C(=O)c1ccc(NC(=O)Cc2cccc([N+](=O)[O-])c2)cc1)C1CC1	42*	/	18	/	4	35*	/	LYPLA1 conf=35*;PAD4 FP conf=4
NC(=O)c1cc([N+](=O)[O-])ccc1NCC1CCCCC1	25*	-4	43*	7	-7	-3	37*	LYPLA1 conf=31*
O=C(CCN1CCN(c2ccc([N+](=O)[O-])cc2)CC1)c1ccc(Cl)cc1	37*	-12	73*	0	-1	-3	79*	LYPLA1 conf=47*
CC(C)N(C(=O)Cn1cnc2cc([N+](=O)[O-])ccc2c1=O)C(C)C	1	22	5	5	6	1	/
O=C(C1CCC(Cn2c(=S)[nH]c3ccccc3c2=O)CC1)N1CCN(c2ccccc2)CC1 (centres undefined)	36*	-13	53*	-6	-11	-1	52*	LYPLA1 conf=45*
Cc1nccc(-c2cc(-c3ccc(Cl)cc3Cl)no2)n1	-1	1	4	-5	-9	1	/
CC(OC(=O)c1nc(Cl)ccc1Cl)C(=O)NC1CCCCC1C (centres undefined)	16*	/	20	/	16	25*	/	LYPLA1 conf=-2;PAD4 FP conf=4
Cc1ccc(NC(=O)CS(=O)CC(=O)Nc2ccccc2-c2ccc(C)o2)cc1 (centres undefined)	33*	31	41*	4	35*	17*	-5	LYPLA1 conf=0;PAD4 FP conf=1
CCOC(=O)NC(=O)/C(C#N)=C\Nc1sccc1C(=O)OC	20*	4	31*	6	26	35*	/	LYPLA1 conf=3;PAD4 FP conf=4
Cc1[nH]c2ccccc2c1C(=O)CN1CCN(C/C=C/c2ccccc2)CC1	31*	1	56*	2	0	-4	54*	LYPLA1 conf=31*
CC(C)c1ccc(NC2=NCC(=O)N2Cc2cccs2)cc1	-2	-2	34*	0	-1	0	26*
CCCCn1c(N)c(N(CCOC)C(=O)CSc2ccccc2C)c(=O)[nH]c1=O	2	4	2	0	1	1	/
COc1ccc(C(=O)NC(=S)Nc2ccc(N3CCOCC3)c(Cl)c2)cc1[N+](=O)[O-]	50*	1	60*	-6	1	0	61*	LYPLA1 conf=54*
COc1cc(Br)c(C(C)NC(=O)c2ccc(C)cc2)cc1OC (centres undefined)	-2	-7	-4	-2	0	4	/
COc1ccc(Cc2nnc(SCC(=O)N3CCN(c4ccccc4)CC3)o2)cc1	24*	10	-2	4	0	-1	/	LYPLA1 conf=30*
O=C(NCC(c1ccco1)N1CCCC1)c1cccc(S(=O)(=O)Nc2ccc(F)cc2)c1 (centres undefined)	-3	/	-7	/	-7	-2	/
SMILES	LYPLA1 inh	GSTO1 inh	LYPLA2 inh	Fam108B inh	PME-1 inh	PAD4 FP inh	LYPLA2 confirm	others
CC(C)(C)c1cccc(OCCCSc2ncccn2)c1	3	3	8	-2	1	2	/
COc1ccc(Br)cc1C1Nc2cccc3cccc(c23)N1	-1	4	-4	2	0	-9	/
CCC(=O)N1CCN(c2ccc(NC(=S)NC(=O)c3ccc(OC)c([N+](=O)[O-])c3)cc2)CC1	56*	7	63*	1	7	-2	81*	LYPLA1 conf=70*
COc1cccc(C(=O)COC(=O)C(C)N2C(=O)C3C4C=CC(C4)C3C2=O)c1 (centres undefined)	-2	-5	-1	7	1	0	/
O=C(C[n+]1cccc(NC(=O)c2ccccc2)c1)c1ccc(NC(=O)c2ccccc2)cc1	0	3	27*	-6	3	-4	19
CCC(=O)c1ccc(OCC(=O)OCC(=O)N(CCC#N)c2ccc3c(c2)OCCO3)cc1	/	/	/	/	/	5	/
O=C(O)c1ccccc1C1=Nc2ccc(O)cc2Oc2cc(O)ccc21	19*	17	27*	18	17	26*	0	LYPLA1 conf=16*;PAD4 FP conf=35*
COCCn1c(C)c(C)c(S(=O)(=O)c2ccccc2)c1N	16*	13	17	14	16	28*	/	LYPLA1 conf=13;PAD4 FP conf=-3
CCc1cc(SC#N)cc(C)c1N	0	0	-4	1	-4	3	/
CCCCC1OC23CCCCC2C(C#N)(C#N)C1(C#N)C(=N)O3 (centres undefined)	15*	7	17	4	10	25*	/	LYPLA1 conf=2;PAD4 FP conf=17*
COc1ccc(OCC(=O)Nc2ccc(NC(=O)c3cccs3)c(OC)c2)cc1	-4	-9	12	3	-2	0	/
C=CCn1c(SCC(=O)N2CCCC2=O)nc2sc(CC)cc2c1=O	21*	/	38*	/	37*	33*	-3	LYPLA1 conf=4;PAD4 FP conf=-3
CCOC(=O)Cc1csc(NC(=O)/C=C/c2ccc(OC)cc2)n1	-1	0	-2	-2	-14	-7	/
Fc1ccc2[nH]c3c(N4CCc5ccccc5C4)ncnc3c2c1	3	7	9	1	9	0	/
